Laboratory results as given in PubChem BioAssay (Tox21).
Inconclusive results are not listed. Activity calls are given as the source filed them. Unless noted, calls come from the whole dose curve; as a rule, active = well fitted curve in the direction sought with a large enough effect in the repeat runs; inconclusive = weak or mixed curves; inactive = no such curve, though single readings can be large; an effect the other way counts as inactive or inconclusive.

What was measured:
[1] = qHTS assay to identify small molecule antagonists of the glucocorticoid receptor (GR) signaling pathway - cell viability counter screen (AID 720693); note: nearly all actives have a fitted effect of over 55% in size
[2] = qHTS assay for identifying genotoxic compounds that show differential cytotoxicity against isogenic chicken DT40 cell lines with known DNA damage response pathways - Rev3 mutant cell line (AID 743014); note: nearly all actives have a fitted effect of over 55% in size; note: potency is the fitted concentration of half-maximal effect
[3] = qHTS assay for identifying genotoxic compounds that show differential cytotoxicity against isogenic chicken DT40 cell lines with known DNA damage response pathways - Rad54/Ku70 mutant cell line (AID 743015); note: nearly all actives have a fitted effect of over 60% in size; note: potency is the fitted concentration of half-maximal effect
[4] = qHTS assay to identify small molecule antagonists of the androgen receptor (AR) signaling pathway - cell viability counter screen (AID 743033; note: nearly all actives have a fitted effect of over 45% in size)
[5] = system: thyroid hormone receptor (rat, GH3 cells); experiment: qHTS assay to identify small molecule agonists of the thyroid receptor (TR) signaling pathway (AID 743066; calls by dose curve)
[6] = qHTS assay to identify small molecule antagonists of the estrogen receptor alpha (ER-alpha) signaling pathway - cell viability counter screen (AID 743074; calls by dose curve;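 note: HEK293 cells carrying ER-alpha-UAS-bla reporter stimulated with 17beta-estradiol; nearly all actives have a fitted effect of over 45% in size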)
[7] = biological target: Aromatase (Homo sapiens) (UniProt P11511); experiment: qHTS assay to identify aromatase inhibitors (AID 743083); note: nearly all actives have a fitted effect of over 55% in size
Chain of Aromatase (Homo sapiens) (P11511 whole entry, looked up): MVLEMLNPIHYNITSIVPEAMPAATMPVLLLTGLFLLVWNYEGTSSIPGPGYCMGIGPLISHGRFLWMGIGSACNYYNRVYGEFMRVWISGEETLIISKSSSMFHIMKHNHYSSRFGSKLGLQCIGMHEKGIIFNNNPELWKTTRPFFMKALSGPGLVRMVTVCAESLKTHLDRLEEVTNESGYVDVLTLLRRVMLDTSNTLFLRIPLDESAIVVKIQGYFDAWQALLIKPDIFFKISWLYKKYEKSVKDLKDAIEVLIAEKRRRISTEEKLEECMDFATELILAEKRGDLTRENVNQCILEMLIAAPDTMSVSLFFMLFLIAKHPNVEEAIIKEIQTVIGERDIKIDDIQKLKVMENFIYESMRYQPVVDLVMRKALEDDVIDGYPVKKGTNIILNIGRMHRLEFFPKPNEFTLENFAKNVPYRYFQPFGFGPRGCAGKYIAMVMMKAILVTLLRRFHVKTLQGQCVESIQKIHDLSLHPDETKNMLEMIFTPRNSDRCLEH

[8] = qHTS assay for identifying genotoxic compounds that show differential cytotoxicity against isogenic chicken DT40 cell lines with known DNA damage response pathways - wild type cell line (AID 743012); note: nearly all actives have a fitted effect of over 60% in size
Summary of the method: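 Wild type DT40, 300 cells/well, ~0.5 h settle at 37 C/5% CO2; compounds in DMSO added by pintool; 40 h at 37 C/5% CO2; CellTiter-Glo, 30 min RT; luminescence.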

[9] = qHTS assay to identify small molecule antagonists of the androgen receptor (AR) signaling pathway using the MDA cell line - cell viability counter screen (AID 743041; note: nearly all actives have a fitted effect of over 45% in size)
Summary of the method: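 R1881-driven MDA-kb2 AR-luc cells, 3,000/well, were dosed with library compounds for 16 h; cell health came from CellTiter-Fluor fluorescence in the reporter wells.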

[10] = qHTS assay to identify small molecule antagonists of the thyroid receptor (TR) signaling pathway (AID 743065); note: nearly all actives have a fitted effect of over 55% in size; note: potency is the fitted concentration of half-maximal effect
Summary of the method: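 Antagonism measured as loss of luciferase signal in GH3 cells stably carrying a TRE-luciferase reporter, co-treated with compound and T3 (1 nM final) for 23.5 h at 37 C. Viability was read in the same well by CellTiter-Fluor.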

[11] = qHTS assay to identify small molecule antagonists of the estrogen receptor alpha (ER-alpha) signaling pathway using the BG1 cell line - cell viability counter screen (AID 743081);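 note: compound given together with 17beta-estradiol as the ER stimulus; nearly all actives have a fitted effect of over 45% in size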; note: potency is the fitted concentration of half-maximal effect
[12] = qHTS assay to identify small molecule antagonists of the thyroid receptor (TR) signaling pathway - cell viability counter screen (AID 743064); note: nearly all actives have a fitted effect of over 50% in size; note: potency is the fitted concentration of half-maximal effect
Summary of the method: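 Counter screen for cytotoxicity: compound plus T3 (1 nM final) on GH3.TRE-Luc cells, 23.5 h at 37 °C, then fluorescence viability readout with CellTiter-Fluor.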

[13] = biological target: Estrogen receptor (Homo sapiens) (UniProt P03372); experiment: qHTS assay to identify small molecule antagonists of the estrogen receptor alpha (ER-alpha) signaling pathway (AID 743069; active = well fitted curve in the direction sought with a large enough effect in the signal ratio in the repeat runs, not every such curve was filed as active; the % refers to the signal ratio)
Chain of Estrogen receptor (Homo sapiens) (P03372 whole entry, looked up): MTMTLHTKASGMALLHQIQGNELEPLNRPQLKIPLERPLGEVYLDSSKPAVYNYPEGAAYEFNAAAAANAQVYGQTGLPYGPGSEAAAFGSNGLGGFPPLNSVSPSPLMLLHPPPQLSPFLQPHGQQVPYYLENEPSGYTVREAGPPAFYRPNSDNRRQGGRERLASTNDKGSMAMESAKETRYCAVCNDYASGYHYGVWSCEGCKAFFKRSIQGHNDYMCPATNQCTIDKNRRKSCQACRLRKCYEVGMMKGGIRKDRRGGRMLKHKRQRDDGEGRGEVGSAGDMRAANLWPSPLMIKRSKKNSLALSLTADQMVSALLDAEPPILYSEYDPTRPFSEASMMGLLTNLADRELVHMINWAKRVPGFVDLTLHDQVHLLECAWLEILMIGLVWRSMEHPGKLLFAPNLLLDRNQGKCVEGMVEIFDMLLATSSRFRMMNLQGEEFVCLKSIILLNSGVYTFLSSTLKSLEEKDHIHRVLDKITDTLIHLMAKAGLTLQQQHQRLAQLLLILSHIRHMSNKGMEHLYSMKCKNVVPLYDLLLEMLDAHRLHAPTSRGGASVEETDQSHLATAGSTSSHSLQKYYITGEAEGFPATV
Summary of the method: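 Compound effects are measured against 17beta-estradiol stimulation in HEK293 cells with a UAS-controlled beta-lactamase reporter for ER-alpha. Exposure lasts 18 hr at 37C; LiveBLAzer B/G FRET substrate follows for 2 hr at room temperature.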

[14] = biological target: Estrogen receptor (Homo sapiens) (UniProt P03372); experiment: qHTS assay to identify small molecule agonists of the estrogen receptor alpha (ER-alpha) signaling pathway (AID 743075; calls by dose curve)
[15] = biological target: Estrogen receptor (Homo sapiens) (UniProt P03372); experiment: qHTS assay to identify small molecule agonists of the estrogen receptor alpha (ER-alpha) signaling pathway using the BG1 cell line (AID 743079); conditions: BG1Luc4E2 cells, ERE-luciferase agonist, 22 h; at 70.3 µM (top of the series); note: nearly all actives have a fitted effect of over 20% in size
[16] = qHTS assay to identify small molecule antagonists of the estrogen receptor alpha (ER-alpha) signaling pathway using the BG1 cell line (AID 743080; calls by dose curve;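 note: BG1 cells stimulated with 17beta-estradiol alongside compound; nearly all actives have a fitted effect of over 25% in size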)
Summary of the method: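 BG1-Luc-4E2 cells (endogenous full-length ER-alpha, 4xERE luciferase) hormone-starved 5 days in charcoal-stripped FBS, plated 4,000/well for 24 h, then compound plus 17beta-estradiol for 21.5 h at 37 C; ONE-Glo luminescence read.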

[17] = biological target: Androgen receptor (Homo sapiens) (UniProt P10275); experiment: qHTS assay to identify small molecule agonists of the androgen receptor (AR) signaling pathway using the MDA cell line (AID 743040; note: nearly all actives have a fitted effect of over 20% in size)
Chain of Androgen receptor (Homo sapiens) (P10275 whole entry, looked up): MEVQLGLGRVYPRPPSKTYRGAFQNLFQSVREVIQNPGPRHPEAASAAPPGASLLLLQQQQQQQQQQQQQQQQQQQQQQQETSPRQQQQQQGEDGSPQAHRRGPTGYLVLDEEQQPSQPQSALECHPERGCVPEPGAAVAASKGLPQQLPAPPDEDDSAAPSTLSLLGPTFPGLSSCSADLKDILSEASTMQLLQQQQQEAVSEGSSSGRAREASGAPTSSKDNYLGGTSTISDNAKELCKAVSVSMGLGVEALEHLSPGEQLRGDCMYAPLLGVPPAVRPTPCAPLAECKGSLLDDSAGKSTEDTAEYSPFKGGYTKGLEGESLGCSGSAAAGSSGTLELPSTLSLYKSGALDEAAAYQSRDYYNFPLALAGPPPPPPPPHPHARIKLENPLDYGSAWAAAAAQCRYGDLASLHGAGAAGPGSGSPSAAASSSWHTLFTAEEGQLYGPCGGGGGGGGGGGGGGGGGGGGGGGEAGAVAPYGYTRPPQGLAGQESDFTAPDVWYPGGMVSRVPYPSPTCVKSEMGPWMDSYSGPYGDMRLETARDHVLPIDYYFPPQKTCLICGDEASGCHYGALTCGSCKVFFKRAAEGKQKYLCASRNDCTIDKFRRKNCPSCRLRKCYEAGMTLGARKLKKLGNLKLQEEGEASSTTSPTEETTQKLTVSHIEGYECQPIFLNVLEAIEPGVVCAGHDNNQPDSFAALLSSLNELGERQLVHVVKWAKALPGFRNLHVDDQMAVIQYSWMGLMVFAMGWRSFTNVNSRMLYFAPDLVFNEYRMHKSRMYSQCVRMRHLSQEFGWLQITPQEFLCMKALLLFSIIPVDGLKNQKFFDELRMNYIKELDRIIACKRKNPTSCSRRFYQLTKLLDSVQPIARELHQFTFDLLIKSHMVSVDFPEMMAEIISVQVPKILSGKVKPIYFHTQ
Summary of the method: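 After a 5 h incubation at 37C and 0% CO2, MDA-kb2 reporter cells were dosed with compounds in DMSO and kept 16 h under the same conditions. Luciferase activity was then read as luminescence with ONE-Glo.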

[18] = biological target: Androgen receptor (Homo sapiens) (UniProt P10275); experiment: qHTS assay to identify small molecule antagonists of the androgen receptor (AR) signaling pathway using the MDA cell line (AID 743042; note: nearly all actives have a fitted effect of over 55% in size)
Summary of the method: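 Antagonist mode: compounds plus R1881 agonist added to MDA-kb2 AR-luc cells, incubated 16 h at 37C. Luciferase reporter luminescence quantified, with multiplexed CellTiter-Fluor readout for cell viability.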
% is set by controls: 0 for no effect and ±100 for the full control effect.

COc1cccc(C(=O)NN(C(=O)c2cc(C)cc(C)c2)C(C)(C)C)c1C
active: Potency [2] 68.6 µM | Potency [3] 61.1 µM
inactive: Potency [1] | Potency [4] | Potency [5] | outcome [6] | Potency [7]

CCCCC(=O)Cl
inactive: Potency [1] | Potency [8] | Potency [3] | Potency [4] | Potency [9] | Potency [10] | Potency [5] | outcome [6] | Potency [11]

CCCSP(=O)(OCC)Oc1ccc(Br)cc1Cl (stereo not given)
active: Potency [2] 33.3 µM | Potency [3] 29.7 µM
inactive: Potency [1] | Potency [4] | Potency [9] | Potency [12] | Potency [5] | outcome [6] | Potency [11]

C[C@]1(O)CC[C@H]2[C@@H]3CCC4=CC(=O)CC[C@]4(C)[C@@]3(F)[C@@H](O)C[C@@]21C
inactive: Potency [1] | Potency [2] | Potency [3] | Potency [4] | Potency [9] | outcome [6] | Potency [11] | Potency [7]

CS(=O)(=O)c1cc(C(F)(F)F)ccc1C(=O)c1cnoc1C1CC1
inactive: Potency [1] | Potency [8] | Potency [3] | Potency [9] | Potency [12] | Potency [10] | Potency [5] | Potency [13] | outcome [6] | Potency [14] | activation [15] 0.699% | Potency [16] | Potency [11] | Potency [7]

Nc1c(Br)cc([N+](=O)[O-])cc1[N+](=O)[O-]
inactive: Potency [1] | Potency [8] | Potency [17] | outcome [18] | Potency [5] | Potency [13] | outcome [6] | Potency [14] | Potency [16] | Potency [7]
active: Potency [12] 55.1 µM | Potency [10] 61.8 µM | Potency [11] 31 µM
